This is a sample that favours compounds with a hit; in the whole collection about 0.62% have one here.
WNV protease inh: WNV NS2B-NS3 proteinase inhibition; P06935; WNV NS2B-NS3 protease, fluorogenic substrate Ex360/Em465; stronger effect = lower value; z-score (no concentration beside the values); 0.18% of 65,000 active; AID 577; in the data active = z-score below about -3
Cdc25B inh: inhibitors of human Cdc25B phosphatase. 0.1% of 65,000 active. AID 368. recombinant Cdc25B, OMFP fluorescence Ex485/Em525. inhibition, %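 (compounds tested at 10 µM final in the well)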; in the data active = inhibition above about 50%
Target sequence (P30305 whole entry, looked up): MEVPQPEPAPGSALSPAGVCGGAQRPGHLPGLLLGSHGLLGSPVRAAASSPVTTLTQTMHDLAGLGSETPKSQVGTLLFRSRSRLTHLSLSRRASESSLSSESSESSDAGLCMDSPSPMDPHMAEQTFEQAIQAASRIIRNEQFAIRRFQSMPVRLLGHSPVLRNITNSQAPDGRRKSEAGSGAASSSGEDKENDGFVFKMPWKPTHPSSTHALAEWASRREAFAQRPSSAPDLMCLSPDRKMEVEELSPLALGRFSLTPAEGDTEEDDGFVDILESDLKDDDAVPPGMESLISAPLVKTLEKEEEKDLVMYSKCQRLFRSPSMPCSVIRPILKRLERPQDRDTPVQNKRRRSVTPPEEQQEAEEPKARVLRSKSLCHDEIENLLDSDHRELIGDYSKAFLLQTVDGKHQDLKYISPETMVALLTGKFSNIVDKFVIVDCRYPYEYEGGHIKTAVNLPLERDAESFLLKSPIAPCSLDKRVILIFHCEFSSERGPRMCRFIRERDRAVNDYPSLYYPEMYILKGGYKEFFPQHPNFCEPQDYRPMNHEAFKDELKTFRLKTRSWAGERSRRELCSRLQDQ
MKP-1 inh: human dual specificity phosphatase 1 inhibition | recombinant MKP-1, OMFP hydrolysis fluorescence | inhibition, %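 (compounds tested at a single concentration somewhere between 10 and 100 µM)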 | 0.15% of 65,000 active | AID 374;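 active = inhibition above about 50%, limit read from the data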;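 also: 0% = DMSO max control wells and 100% = wells with enzyme stopped by NaOH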
MMP-13 inhibitor: inhibitors of human MMP13; 0.07% of 65,000 active; AID 570; MMP-13 fTHP FRET cleavage, Mca fluorescence; inhibition, % at 4 µM;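 active = inhibition above the mean of compound-free control plate wells plus 3 SD, cut at about 14% in these data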;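 also: 0% = DMSO wells and 100% = wells with reference MMP-13 inhibitor after basal subtraction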
mHtt clearance: compounds clearing mutant huntingtin protein. HeLa Exon1htt(103Q)mCFP, aggregate imaging; zero = plate's median compound well. inhibition, % at 1.5 µM. 0.42% of 47,000 active. AID 853;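 active = inhibition of aggregate fluorescence above about 70%, also judged a hit by eye on the cell image, limit read from the data, passing the limit was not always enough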;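 also: cells exposed to compound for three days before fixation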
* marks the source's active call; other numbers are inactive results; . = not tested or not shown.

SMILES	WNV protease inh	Cdc25B inh	MKP-1 inh	MMP-13 inhibitor	mHtt clearance
COc1cccc(-n2c(SCC(=O)NCCC3=CCCCC3)nc3n[nH]c(C)c3c2=N)c1	-0.99	-29	40	-1	-42
Cc1ccc(C)c(N2CCN(S(=O)(=O)c3ccc4c(c3)CCN4C(=O)CCC(=O)O)CC2)c1	.	.	.	.	-157
O=C(OCCN1CCCCC1)c1ccc(O)cc1	-0.47	-4	8	-2	.
CCOC(=O)N1CCC(c2cc(=O)n3[nH]c(C)c(-c4ccc(F)cc4)c3n2)CC1	1.4	4	35	-28	82*
O=C(COC(=O)Cc1ccsc1)NC1CCCCCC1	0.79	3	8	-3	74*
COCc1nnc(NC(=O)c2ccc(NC(=O)C(C)C)cc2)s1	-0.94	-8	-9	15*	.
O=C(NCc1ccco1)c1ccc(=O)[nH]n1	0.78	6	-19	-5	72*
C=CCOc1ccc(CNc2nccs2)cc1OC	.	.	.	.	35
O=c1[nH]cnc2[nH]ncc12	0.22	-3	74*	.	.
Cc1ccc(C)c(/C(O)=C2\C(=O)C(=O)N(CCCn3ccnc3)C2c2cccnc2)c1 (stereo not given)	.	.	.	.	32
COc1ccccc1C(=O)Oc1cc(N)n(S(=O)(=O)c2ccc(C)cc2)n1	-2.1	6	6	3	.
O=C(NC1=NCCS1)c1ccc(OCC2CCCO2)cc1 (stereo not given)	0.56	55*	1	0	.
O=C(NC(=Nc1ccccc1)N1CCOCC1)Nc1ccccc1	-0.69	-3	7	16*	.
COc1ccccc1NC(=O)CSc1nnnn1-c1ccc(C)cc1	.	.	.	.	74*
CCCc1cc(C(=O)Nc2sc3c(c2C#N)CCC3)no1	-0.6	-13	-2	2	82*
CC(C)NC(=O)c1cccc(Cn2cc(Cl)cn2)c1	-3.6*	0	-22	-2	.
Cc1ccccc1C(=O)OCCCN=C1NS(=O)(=O)c2ccccc21	.	.	.	.	6
CN(C)/C=C1/Sc2ccccc2C1=O	-4.1*	-8	3	0	.
CCn1c(SCC(=O)C(C)(C)C)nnc1-c1ccccn1	0.24	-10	7	16*	38
COc1cc(C2CC(C(F)(F)F)n3ncc(C(=O)O)c3N2)cc(OC)c1OC (stereo not given)	-5.8*	-32	-8	-4	-40
O=C(COc1ccc(S(=O)(=O)NC2CCCCC2)cc1Cl)N1CCN(c2ccccc2)CC1	.	.	.	.	27
CCOC(=O)CN1CC23C=CC(O2)C(C(=O)Nc2cc(OC)ccc2OC)C3C1=O (stereo not given)	-2.1	6	16	14*	.
CCN(CC)CCn1c(NCc2ccc(OC)cc2)nc2ccccc21	1.3	-7	-1	-2	86*
N#Cc1c(N2CCCCC2)nc(N)c2c(N)nc3c(c12)CC(c1ccccc1)O3 (stereo not given)	.	.	.	.	63
COc1cccc(CNc2cc(CSc3ccc(Cl)cc3)nc(C)n2)c1	.	.	.	.	50
SMILES	WNV protease inh	Cdc25B inh	MKP-1 inh	MMP-13 inhibitor	mHtt clearance
COC(=O)c1cc(NC2c3ccccc3C(=O)N2CCN2CCOCC2)cc(C(=O)OC)c1 (stereo not given)	-0.33	-5	8	1	-19
Cc1nc(SCC(=O)Nc2c(C)n(C)n(-c3ccccc3)c2=O)[nH]c(=O)c1C	.	.	.	.	26
COC(=O)c1cc(C(=O)OC)cc(N2C(=O)CC(NNC(=O)c3ccccc3Br)C2=O)c1 (stereo not given)	.	.	.	.	85*
Cc1nc(N)sc1-c1csc(Nc2ccc(Cl)cn2)n1	0.58	9	15	16*	-62
Cc1ccc(S(=O)(=O)NNc2nc3ccccc3nc2C(F)(F)F)cc1	.	.	.	.	7
CN1C(=O)N(CN2CCCCC2)C2C1N(C)C(=O)N2CN1CCCCC1 (stereo not given)	-12*	12	-13	5	-18
CC(=O)c1cccc(NC(=O)Nc2ccc(C(=O)N3CCOCC3)cc2)c1	-0.92	-5	6	7	.
CC12CCC(C(=O)NCc3ccc4c(c3)OCO4)(OC1=O)C2(C)C (stereo not given)	0.65	-15	-9	3	71*
CC(=O)Nc1nc2ccccc2n1Cc1ccccc1C	-0.54	-2	-1	-6	-3
O=c1[nH]c(SCc2ccc(Cl)cc2)nc2c1CCC2	-0.52	2	2	33*	.
Cn1c(=O)cc(-c2ccccc2)c2ccccc21	-0.4	-10	-9	-5	26
COc1ccc(N2CCN(C(=O)c3cn(C4CCCC4)c(=O)c4c3c3ccccc3n4C)CC2)cc1	0.13	-11	30	1	-1
CCOC(=O)COn1c(=O)c(-c2ccc(OC)c(OC)c2)[n+]([O-])c2ccccc21	-1.4	21	-25	-12	74*
Cc1cccn2c(=O)c(C=NCc3ccco3)c(Nc3ccc(Cl)cc3)nc12	-3.3*	-2	7	6	.
COc1ccc(-c2c3c([nH]c(=S)c2C#N)CCC3)cc1	-0.47	9	-16	-7	71*
Fc1ccc(OCc2nnc(SCCN3CCOCC3)o2)cc1	.	.	.	.	-58
Cc1ccccc1N(C(=O)Cn1nnc(-c2cccs2)n1)C(C(=O)NCCC(C)C)c1ccco1 (stereo not given)	.	.	.	.	9
Cc1ccc(Nc2nc(C(=O)N3CCC(C(=O)NCCN4CCOCC4)CC3)cs2)cc1	0.58	-3	9	-1	74*
COC(=O)C1=C(C)N=C2SCCC(=O)N2C1c1cccs1 (stereo not given)	-1.7	54*	6	5	.
CC1(C)CC(=O)C(C=NCCCN2CCOCC2)=C(O)C1	0.01	-2	5	2	-5
Cn1c2ccccc2c2cnn(CC(=O)N3CCN(c4ncccn4)CC3)c(=O)c21	-0.76	-22	8	-6	.
CCS(=O)(=O)Nc1ccc(-c2ccc(NS(=O)(=O)CC)c(OC)c2)cc1OC	-0.14	-29	3	-10	.
O=c1c2ccccc2c(C=NCCO)c(O)n1-c1ccccc1	-1.1	1	-13	15*	.
CCCCn1c(SC(C)C(=O)c2ccc(OC)cc2)nc2cc(S(N)(=O)=O)ccc21 (stereo not given)	.	.	.	.	25
CC1CC(C)CN(CCCNC(=O)CNC(=O)Cn2ccc3ccccc3c2=O)C1 (stereo not given)	0.84	-19	8	1	.
SMILES	WNV protease inh	Cdc25B inh	MKP-1 inh	MMP-13 inhibitor	mHtt clearance
CC(C)OC(=O)N(C)c1ccc(C(O)(C(F)(F)F)C(F)(F)F)cc1	.	.	.	.	76*
N#C/C(=C(/O)CN1CCOCC1)c1nc2ccccc2s1	0.08	-8	-6	4	77*
CCOC(=O)c1c(NC(=O)c2csc(C)c2)sc(C(C)=O)c1C	-0.57	-10	3	4	78*
O=C(OCCCN1CCCCC1)c1ccc(O)cc1	0.25	57*	-32	0	.
CCCCOC1(c2ccccc2)NC(=S)NN=C1c1ccccc1 (stereo not given)	.	.	.	.	2
COc1cc(OC)cc(C(=O)NCc2cccnc2)c1	2.2	-8	-2	4	75*
O=C(NCc1ccccc1)c1ccc(=O)[nH]n1	-0.01	-29	-14	-1	.

Screening data: PubChem BioAssay, several laboratories
